The subject of test [1] is Plasmodium falciparum Sir2 (PF13_0152, Sir2A). As to the kind of experiment: Plasmodium falciparum Sir2A binding compounds – biochemical, small-molecule microarray, 635 nm fluorescence, primary screen (AID 1098).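 Further: score merges spot fluorescence intensity with its signal-to-noise ratio.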 The conditions noted are these: fluorescence 635 nm, higher = more signal.
Test [2] is described as follows: probe aDKK1 binding to arrayed compounds – biochemical, biotinylated probe, 635/667 nm fluorescence, primary screen (AID 1099).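 Further: score merges 667nm spot fluorescence with signal to noise across triplicate slides.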 The conditions noted are these: small-molecule microarray, higher = more signal.
Test [3] can be described thus: probe aCHRDL2 binding to arrayed compounds – biochemical, biotinylated probe, 635/667 nm fluorescence, primary screen (AID 1100). The conditions noted are these: small-molecule microarray, higher = more signal.
The nature of test [4]: change in splice reporter luminescence, either direction, cell-based, HEK293, spliceosome inhibition project, primary screen (AID 1101).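 Further: HEK293 cells carrying a splicing-competent luciferase reporter gene; test concentration not given here.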 The conditions noted are these: HEK293 splicing luciferase reporter, 24 h, higher = more signal, called active from +8 up or from −8 down. Background: A reporter such as luciferase makes a cellular process visible.
In test [5] the target is Fibroblast growth factor 10 (Homo sapiens) (UniProt O15520). As to the kind of experiment: compounds binding fibroblast growth factor 10 – biochemical, small-molecule microarray, 635 nm fluorescence, primary screen (AID 1102). The conditions noted are these: FGF10 binding, fluorescence 635 nm, higher = more signal.
The test system of test [6] is glycogen synthase kinase-3 (GSK3A per assay name; protocol says GSK3B). The test can be described thus: compounds binding glycogen synthase kinase-3 – biochemical, small-molecule microarray, 635 nm fluorescence, GSK3A, primary screen (AID 1103). Further: the record names both GSK3A and GSK3B. The conditions noted are these: fluorescence 635 nm, higher = more signal.
Test [7] addresses Epidermal growth factor receptor (Homo sapiens) (UniProt P00533). As to the kind of experiment: compounds binding epidermal growth factor receptor – biochemical, small-molecule microarray, 635 nm fluorescence, primary screen (AID 1104).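 Further: score merges 667 nm emission intensity with spot signal to noise over triplicate slides.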 The conditions noted are these: EGFR binding, higher = more signal.
Test [8] addresses Follistatin-related protein 3 (Homo sapiens) (UniProt O95633). The test can be described thus: compounds binding follistatin-related protein 3 – biochemical, small-molecule microarray, 635 nm fluorescence, primary screen (AID 1105).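 Further: score merges emission near 667 nm and signal to noise per printed spot across three slides.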 The conditions noted are these: FSTL3 binding, higher = more signal.
Test [9] addresses Dickkopf-related protein 1 (Homo sapiens) (UniProt O94907). The test can be described thus: small molecules binding DKK1 protein – biochemical, small-molecule microarray, 635 nm fluorescence scan, primary screen (AID 1106).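 Further: score merges emission near 667 nm with signal to noise over three replicate slides.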 The conditions noted are these: higher = more signal.
The subject of test [10] is Inhibin beta A chain (activin A). The test can be described thus: small molecules binding activin A – biochemical, small-molecule microarray, 635 nm fluorescence scan, primary screen (AID 1107).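 Further: mouse activin A protein probed at 4.33 µg/mL on printed slides; score merges bound-protein fluorescence near 667 nm with spot signal-to-noise.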 The conditions noted are these: INHBA, higher = more signal.
Test [11] has as its system Human papillomavirus type 1a protein E7 (residues 44-93). The test can be described thus: small molecules binding HPV E7 44-93 – biochemical, small-molecule microarray, residues 44-93, 635 nm fluorescence, primary screen (AID 1108).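 Further: E7 fragment applied at 1 µg/mL in TBST for 1 h at 4 C; score combines spot fluorescence with its signal to noise ratio.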 The conditions noted are these: fluorescence 635 nm, higher = more signal.
Test [12] can be described thus: hepatitis C replication reporter changes, two-sided – Huh7 cells, luciferase reporter, HCV replication inhibitor project, primary screen (AID 1109).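 Further: huh7 hepatoma cells harbouring a luciferase neomycin HCV replicon reporter; luciferase luminescence as measure of HCV replicon replication; test concentration not given here.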 The conditions noted are these: Huh7 HCV replicon luciferase reporter, 48 h; higher = more signal.
Test [13] concerns the target Left-right determination factor 2 (Homo sapiens) (UniProt O00292). The test can be described thus: small molecules binding LEFTY2 protein – biochemical, small-molecule microarray, 635 nm fluorescence scan, primary screen (AID 1110). The conditions noted are these: higher = more signal.
In test [14] the target is Calmodulin-1 (Homo sapiens) (UniProt P0DP23). As to the kind of experiment: small molecules binding calmodulin-1 with EGTA – biochemical, small-molecule microarray, Cy5-labelled CALM1, profiling panel (AID 1111).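 Further: labelled calmodulin applied in Tris saline Tween buffer holding calcium plus EGTA and DTT.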 The conditions noted are these: Cy5-CALM1 binding fluorescence, higher = more signal.
Test [15] shares this target. As to the kind of experiment: small molecules binding Ca-loaded calmodulin-1 – biochemical, small-molecule microarray, Cy5-labelled CALM1, plus calcium, artefact control for SMM control-protein annotation, profiling panel (AID 1112).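 Further: score merges spot fluorescence with signal to noise from triplicate slides.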 The conditions noted are these: Cy5-CALM1 binding fluorescence, higher = more signal.
Test [16] can be described thus: probe aWnt5a binding to arrayed compounds – biochemical, biotinylated probe, 635/667 nm fluorescence, primary screen (AID 1113).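 Further: score merges 667 nm fluorescence intensity with signal-to-noise per printed feature.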 The conditions noted are these: small-molecule microarray, higher = more signal.
Test [17] in a line: probe aShh binding to arrayed compounds – biochemical, biotinylated probe, 635/667 nm fluorescence, primary screen (AID 1114).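 Further: probe is biotin-labelled aShh protein from a stem cell growth factor screen; measures binding of labelled protein to compounds printed on the slide; score merges feature fluorescence at 667 nm with signal-to-noise.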 The conditions noted are these: small-molecule microarray, higher = more signal.
Test [18] can be described thus: probe aNog binding to arrayed compounds – biochemical, biotinylated probe, 635/667 nm fluorescence, primary screen (AID 1115).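 Further: probe is biotinylated aNog protein used at 0.15 µg/mL for 1 h at 4 C; z-score combines 667 nm fluorescence of each spot with its signal to noise.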 The conditions noted are these: small-molecule microarray, higher = more signal.
In test [19] the target is Torsin-1A-interacting protein 1 (Homo sapiens) (UniProt Q5JTV8). The test can be described thus: compound microarray binding of lysate hLAP1 – cell lysate, small-molecule microarray, COS7 lysate, 635/667 nm fluorescence, primary screen (AID 1116). The conditions noted are these: 635 nm fluorescence, higher = more signal.
Test [20] addresses Alpha-bungarotoxin (Bungarus multicinctus) (UniProt P60615). The test can be described thus: compounds binding labelled alpha-BTX control protein – biochemical, small-molecule microarray, Alexa647 label, 635/667 nm fluorescence, artefact control for SMM control protein annotation, profiling panel (AID 1117). The conditions noted are these: alpha-BTX-A647 binding fluorescence, higher = more signal.

Calls of active or inactive are those of the source.

Chain of Dickkopf-related protein 1 (Homo sapiens) (O94907 whole entry, looked up): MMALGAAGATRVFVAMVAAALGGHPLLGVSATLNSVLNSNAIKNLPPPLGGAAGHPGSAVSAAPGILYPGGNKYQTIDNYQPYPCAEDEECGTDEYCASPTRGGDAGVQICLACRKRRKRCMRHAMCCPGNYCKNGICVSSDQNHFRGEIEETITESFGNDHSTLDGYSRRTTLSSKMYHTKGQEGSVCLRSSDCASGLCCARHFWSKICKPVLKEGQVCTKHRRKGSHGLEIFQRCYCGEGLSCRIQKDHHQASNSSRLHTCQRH
Chain of Left-right determination factor 2 (Homo sapiens) (O00292 whole entry, looked up): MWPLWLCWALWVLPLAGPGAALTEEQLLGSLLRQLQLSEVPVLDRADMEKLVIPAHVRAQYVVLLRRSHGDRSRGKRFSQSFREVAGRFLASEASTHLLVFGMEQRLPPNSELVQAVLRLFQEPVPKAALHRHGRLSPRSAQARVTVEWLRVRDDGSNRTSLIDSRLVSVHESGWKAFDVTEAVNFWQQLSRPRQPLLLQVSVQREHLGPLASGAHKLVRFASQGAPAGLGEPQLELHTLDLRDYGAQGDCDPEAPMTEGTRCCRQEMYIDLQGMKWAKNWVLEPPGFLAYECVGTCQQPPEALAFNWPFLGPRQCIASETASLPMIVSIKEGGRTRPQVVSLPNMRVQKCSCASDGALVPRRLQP
Chain of Alpha-bungarotoxin (Bungarus multicinctus) (P60615 whole entry, looked up): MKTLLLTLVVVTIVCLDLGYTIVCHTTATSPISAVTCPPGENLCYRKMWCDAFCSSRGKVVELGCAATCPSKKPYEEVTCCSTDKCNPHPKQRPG
Chain of Fibroblast growth factor 10 (Homo sapiens) (O15520 whole entry, looked up): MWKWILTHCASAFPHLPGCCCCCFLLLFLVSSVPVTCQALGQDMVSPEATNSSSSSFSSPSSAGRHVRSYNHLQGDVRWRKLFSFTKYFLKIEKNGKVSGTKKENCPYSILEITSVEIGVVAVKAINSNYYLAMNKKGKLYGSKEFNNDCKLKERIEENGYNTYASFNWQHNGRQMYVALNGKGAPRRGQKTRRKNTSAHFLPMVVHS
Chain of Epidermal growth factor receptor (Homo sapiens) (P00533 whole entry, looked up): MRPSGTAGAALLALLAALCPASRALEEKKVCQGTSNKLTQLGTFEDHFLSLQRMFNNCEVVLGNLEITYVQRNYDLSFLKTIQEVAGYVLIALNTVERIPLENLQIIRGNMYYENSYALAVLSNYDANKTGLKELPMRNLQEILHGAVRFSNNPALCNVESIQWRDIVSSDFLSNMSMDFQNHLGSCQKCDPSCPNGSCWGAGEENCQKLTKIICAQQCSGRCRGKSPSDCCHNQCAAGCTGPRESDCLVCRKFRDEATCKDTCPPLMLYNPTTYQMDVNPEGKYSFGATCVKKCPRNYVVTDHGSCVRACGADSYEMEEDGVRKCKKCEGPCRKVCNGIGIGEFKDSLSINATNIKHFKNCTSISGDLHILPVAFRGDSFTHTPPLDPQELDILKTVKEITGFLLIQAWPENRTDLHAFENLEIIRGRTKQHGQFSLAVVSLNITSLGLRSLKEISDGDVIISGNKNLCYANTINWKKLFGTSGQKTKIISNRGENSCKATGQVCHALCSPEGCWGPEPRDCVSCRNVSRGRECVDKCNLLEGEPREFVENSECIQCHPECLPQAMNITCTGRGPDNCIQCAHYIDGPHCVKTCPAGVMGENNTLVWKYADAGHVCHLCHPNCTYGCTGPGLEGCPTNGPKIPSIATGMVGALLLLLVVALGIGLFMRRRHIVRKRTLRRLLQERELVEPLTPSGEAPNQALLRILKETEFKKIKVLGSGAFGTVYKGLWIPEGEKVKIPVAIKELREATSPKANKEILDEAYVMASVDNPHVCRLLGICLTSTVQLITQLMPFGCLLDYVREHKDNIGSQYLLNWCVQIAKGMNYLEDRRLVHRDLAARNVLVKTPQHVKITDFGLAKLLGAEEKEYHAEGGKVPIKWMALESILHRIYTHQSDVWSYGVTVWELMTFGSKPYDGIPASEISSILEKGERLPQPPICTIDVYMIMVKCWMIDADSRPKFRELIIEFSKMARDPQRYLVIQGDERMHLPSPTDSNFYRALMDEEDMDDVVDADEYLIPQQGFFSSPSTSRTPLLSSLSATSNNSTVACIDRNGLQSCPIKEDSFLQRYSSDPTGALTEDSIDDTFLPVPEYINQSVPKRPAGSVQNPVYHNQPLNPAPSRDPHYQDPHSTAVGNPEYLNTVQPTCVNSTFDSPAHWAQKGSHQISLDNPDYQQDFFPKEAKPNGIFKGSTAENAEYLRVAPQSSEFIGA
Chain of Follistatin-related protein 3 (Homo sapiens) (O95633 whole entry, looked up): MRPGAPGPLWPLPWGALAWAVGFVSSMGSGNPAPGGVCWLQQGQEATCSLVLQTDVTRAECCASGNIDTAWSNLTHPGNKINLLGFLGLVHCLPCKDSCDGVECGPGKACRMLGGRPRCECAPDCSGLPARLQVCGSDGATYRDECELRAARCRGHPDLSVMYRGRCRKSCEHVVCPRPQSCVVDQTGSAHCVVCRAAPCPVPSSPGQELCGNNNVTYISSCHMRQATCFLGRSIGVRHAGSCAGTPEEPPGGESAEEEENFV
Chain of Torsin-1A-interacting protein 1 (Homo sapiens) (Q5JTV8 whole entry, looked up): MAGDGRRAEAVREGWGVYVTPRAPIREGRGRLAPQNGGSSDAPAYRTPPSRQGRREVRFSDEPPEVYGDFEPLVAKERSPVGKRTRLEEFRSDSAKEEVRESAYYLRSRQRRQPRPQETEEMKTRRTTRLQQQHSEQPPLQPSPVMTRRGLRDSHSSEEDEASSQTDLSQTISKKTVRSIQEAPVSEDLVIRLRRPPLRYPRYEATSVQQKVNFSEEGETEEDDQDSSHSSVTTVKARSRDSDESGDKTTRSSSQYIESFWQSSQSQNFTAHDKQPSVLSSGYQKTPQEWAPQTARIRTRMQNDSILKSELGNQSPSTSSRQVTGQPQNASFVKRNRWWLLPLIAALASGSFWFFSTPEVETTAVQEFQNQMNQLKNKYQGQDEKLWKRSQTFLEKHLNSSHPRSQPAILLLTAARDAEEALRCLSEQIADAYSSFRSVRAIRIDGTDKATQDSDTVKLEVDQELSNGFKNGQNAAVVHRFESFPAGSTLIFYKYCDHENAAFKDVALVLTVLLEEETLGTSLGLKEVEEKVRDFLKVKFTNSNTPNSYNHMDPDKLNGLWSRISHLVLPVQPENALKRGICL

`CC1CC/C=C\[C@H]2OC34C=CCN(C(C)C)C(=O)[C@H]3N(C(C)CO)C(=O)[C@@H]4C2C(=O)O1` (stereo not given in full): the composite z-score was 0.048 in test [1]; -0.27 in test [2]; -0.335 in [3]; -0.171 in [5]; -0.297 in test [6]; -0.467 in test [7]. For the same molecule, the composite z-score was 0.0275 in [8]; 0.165 in [9]; 0.727 in [10]; -0.607 in test [11]; -0.334 in test [13]; -0.174 in test [14]. The composite z-score in test [15] is -0.824; in test [16], -0.128; in [17], -0.304; in [18] it was -0.0381; in test [19], 0.0726; in test [20], -0.215. Also, the z-score in test [4] was -0.789 (inactive); in test [12], -1.43.

`COC(=O)c1ccc(OC)c(/C=C\CC(OC(=O)c2ccncc2)c2ccccc2)c1` (stereo not given): the composite z-score in [1] is -0.475; in [2], -0.367; in test [3], -0.43; in [5], 0.377; in [6], 0.058; in test [7], 1.09. Further, the composite z-score in test [8] was 0.891; in test [9], 0.631; in test [10], 1.61; in test [11], -0.734; in [13], 0.684; in test [14], -1.05. In addition, the composite z-score in test [15] was 0.157; in [16] it was -0.101; in test [17] it was -0.206; in test [18], -0.183; in test [19], 0.187; in test [20], 2.12. The z-score in test [4] is -2.07 (inactive); in test [12], -1.91.

Regarding `COc1ccc([Si](C)(C)[C@H]2[C@H](CC(=O)N(CCO)Cc3ccccc3)O[C@@]3(C(=O)N(Cc4cccc(N5CCCCC5=O)c4)c4ccccc43)[C@@H]2C)cc1`, the composite z-score in test [1] is 0.535; in [2], -0.147; in test [3] it was -0.13; in test [5] it was 0.114; in [6] it was -0.0519; in test [7], -0.0805. Also, the composite z-score in [8] was 0.436; in test [9] it was 0.327; in test [10], 0.167; in test [11], 0.558; in [13], 0.384; in [14], -0.0075. Moreover, the composite z-score was 0.117 in test [15]; -0.147 in [16]; 0.235 in [17]; -0.0863 in test [18]; -0.0746 in [19]; 0.595 in [20]. The z-score in test [4] is -2.32 (inactive); in test [12], -4.06.

As to `C=CCOC(=O)[C@H]1[C@@H]2C(=O)O[C@@H](c3ccccc3)[C@@H](c3ccccc3)N2[C@@H](c2ccc(OCCOC(=O)[C@H]3C[C@H]4C(=O)NCC(=O)N4[C@H]3c3cccc(OCCO)c3)cc2)[C@]12C(=O)Nc1ccc(I)cc12`, the composite z-score in test [1] is 1.1; in test [2], -0.109; in [3], 0.0341; in test [5], 1.37; in test [6], 1.3; in test [7], 0.504. Besides, the composite z-score in test [8] was found to be 1.37; in test [9], 0.614; in test [10], 0.622; in [11], 1.23; in test [13], 0.541; in [14], 1.05. Also, the composite z-score is 0.0934 in [15]; 0.0629 in [16]; 0.131 in test [17]; 0.131 in [18]; 1.44 in test [19]; 1.08 in test [20]. For the same molecule, the z-score in [4] is 0.341 (inactive); in test [12] it was -0.903.

As for `C=C[C@@H](CO)NS(=O)(=O)c1ccc(Br)cc1`, the composite z-score in test [1] was -1.62; in [2], -0.267; in test [3] it was -0.0866; in test [5], -0.398; in [6], -0.986; in [7], -0.288. In addition, the composite z-score in [8] is -0.459; in test [9], -0.0213; in test [10], 0.733; in test [11], -1.71; in test [13], -0.671; in test [14], -1.05. Also, the composite z-score in test [15] is -0.453; in test [16], -0.208; in test [17] it was -0.153; in [18], -0.158; in [19] it was 0.127; in test [20], -0.796. Moreover, the values for the z-score in test [4] and in test [12] were -0.774 (inactive) and 0.0931, respectively.

Take `COc1cc2c(cc1O)C(C)N(Cc1sc3ccccc3c1Cl)CC2` (stereo not given): the composite z-score in [1] was -0.0748; in [2], 0.247; in test [3], 0.868; in test [5] it was -1.16; in test [6], -0.306; in test [7] it was -1.27. The composite z-score in test [8] is -0.348; in [9] it was -1.56; in test [10] it was -0.0182; in test [11], -1.91; in test [13], -1.41; in test [14] it was 1.23. Besides, the composite z-score in test [15] was 0.869; in [16], -0.117; in [17] it was 0.075; in test [18], 0.426; in test [19] it was -0.216; in test [20] it was 0.201. Also, the figures for the z-score in [4] and in test [12] were -0.283 (inactive) and -0.728, respectively.

Source of the values: PubChem BioAssay.
